Assay results taken from publication PMC5515408, “Sequence-specific DNA binding by MYC/MAX to low-affinity non-E-box motifs”.
In all, about 5,000 sequences were measured (“log2 normalized fluorescence”: median about 0.089, highest 2% from about 0.81 on). This excerpt belongs to a sample that is enriched for the highest values.

Biological target: MYC (p64);MAX (p21), in MYC:MAX (human;human, UniProt P01106-1;P61244-2 1-439;1-151, |)
Test: protein-binding microarray (anti-MAX antibody); PBM: 15 mM Tris-HCl pH 7.5, 100 mM KCl, 0.075% NP40, 7.5 mM beta-mercaptoethanol, 375 ng/ul BSA, 8 ng/ul poly(dA-dT):(dA-dT), 550 ng complex, 60 min, room tempe; high values mean tight binding
Details: protein: recombinant;recombinant; tags: 6xHis;6xHis; copies: 1;1; label: 3' end of printed strand (linker) attached to glass slide; dsDNA, one strand shown
Procedure, shortened: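 A custom Agilent glass array held ~5000 unique 12-nt sequences in triplicate spots, made double-stranded by primer extension. His-tagged human MYC:MAX or MAX:MAX dimers (550 ng, produced in E. coli) were applied for 60 min at room temperature in Tris-KCl buffer, pH 7.5, with NP40, BSA and poly(dA-dT) competitor. Anti-MAX and secondary antibodies detected bound protein, with scanning at 543 nm, and binding is given as log2 normalized fluorescence.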

Chain of MYC (p64);MAX (p21), in MYC:MAX (P01106 16-454, chain 1 of 2): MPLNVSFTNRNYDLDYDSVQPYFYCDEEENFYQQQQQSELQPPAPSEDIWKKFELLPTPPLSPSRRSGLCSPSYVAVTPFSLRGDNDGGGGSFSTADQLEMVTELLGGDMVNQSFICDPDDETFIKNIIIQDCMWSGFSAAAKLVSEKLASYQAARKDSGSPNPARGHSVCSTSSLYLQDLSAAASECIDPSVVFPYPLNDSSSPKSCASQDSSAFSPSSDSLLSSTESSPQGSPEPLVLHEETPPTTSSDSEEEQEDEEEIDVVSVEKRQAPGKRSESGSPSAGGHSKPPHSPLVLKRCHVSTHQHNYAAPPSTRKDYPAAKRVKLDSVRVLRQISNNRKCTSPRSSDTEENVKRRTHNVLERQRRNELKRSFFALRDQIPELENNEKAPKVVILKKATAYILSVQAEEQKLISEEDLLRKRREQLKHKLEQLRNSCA
Chain of MYC (p64);MAX (p21), in MYC:MAX (P61244 other isoform, or with tags, fused parts or gaps |, chain 2 of 2): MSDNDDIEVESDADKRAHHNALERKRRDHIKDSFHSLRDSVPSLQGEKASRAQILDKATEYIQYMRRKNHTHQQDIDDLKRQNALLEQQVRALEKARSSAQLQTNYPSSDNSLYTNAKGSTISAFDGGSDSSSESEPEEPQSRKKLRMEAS

| Sequence | binding signal |
| --- | --- |
| CCGGCTGATCCCGCGTATTAATAGCTAAGATTACTATATCGACG | 0.218 log2 normalized fluorescence |
| CCGGCATGCACGTGGTATTAATAGCTAAGATTACTATATCGACG | 0.877 log2 normalized fluorescence |
| CCGGCTGACACGTGTCGTTAATAGCTAAGATTACTATATCGACG | 0.947 log2 normalized fluorescence |
| CCGGCTGATGGCCTGTATTAATAGCTAAGATTACTATATCGACG | 0.18 log2 normalized fluorescence |
| CCGGCTTACACGTGCTATTAATAGCTAAGATTACTATATCGACG | 1.02 log2 normalized fluorescence |
| CCGGCTGAGTGTTAGTATTAATAGCTAAGATTACTATATCGACG | 0.177 log2 normalized fluorescence |
| CCGGCTGAAGGACCGTATTAATAGCTAAGATTACTATATCGACG | 0.0673 log2 normalized fluorescence |
| CCGGCTGAGGGGAGGTATTAATAGCTAAGATTACTATATCGACG | 0.438 log2 normalized fluorescence |
| CCGGCTGATGGCGGGTATTAATAGCTAAGATTACTATATCGACG | 0.232 log2 normalized fluorescence |
| CCGGCTGACAGTTGGTATTAATAGCTAAGATTACTATATCGACG | 0.112 log2 normalized fluorescence |
| CCGGCAAGCACGTGGTATTAATAGCTAAGATTACTATATCGACG | 0.835 log2 normalized fluorescence |
| CCGGCTGGCACGTGGTATTAATAGCTAAGATTACTATATCGACG | 0.809 log2 normalized fluorescence |
| CCGGCTCACACGATGTATTAATAGCTAAGATTACTATATCGACG | 0.603 log2 normalized fluorescence |
| CCGGCGCTCACGTGGTATTAATAGCTAAGATTACTATATCGACG | 0.815 log2 normalized fluorescence |
| CCGGCCCTCACGTGGTATTAATAGCTAAGATTACTATATCGACG | 0.828 log2 normalized fluorescence |
| CCGGCTGAAACGTGGTCTTAATAGCTAAGATTACTATATCGACG | 0.74 log2 normalized fluorescence |
| CCGGCTGAACGCGTGTATTAATAGCTAAGATTACTATATCGACG | 0.587 log2 normalized fluorescence |
| CCGGCTGACGTTTGGTATTAATAGCTAAGATTACTATATCGACG | 0.243 log2 normalized fluorescence |
| CCGGCTGAGCTCCCGTATTAATAGCTAAGATTACTATATCGACG | 0.0359 log2 normalized fluorescence |
| CCGGCTGACGTTTTGTATTAATAGCTAAGATTACTATATCGACG | -0.0354 log2 normalized fluorescence |
| CCGGCTGATGTTCTGTATTAATAGCTAAGATTACTATATCGACG | 0.261 log2 normalized fluorescence |
| CCGGCAGAGAACGATGTTTAATAGCTAAGATTACTATATCGACG | 0.248 log2 normalized fluorescence |
| CCGGCTTGCACGTGGTTTTAATAGCTAAGATTACTATATCGACG | 0.716 log2 normalized fluorescence |
| CCGGCGGGCACGTGGTCTTAATAGCTAAGATTACTATATCGACG | 0.929 log2 normalized fluorescence |
| CCGGCTGAAATCGCGTATTAATAGCTAAGATTACTATATCGACG | 0.18 log2 normalized fluorescence |
| CCGGCTGACACGTGGTATTAATAGCTAAGATTACTATATCGACG | 0.825 log2 normalized fluorescence |
| CCGGCTGACACGTGCCGTTAATAGCTAAGATTACTATATCGACG | 0.783 log2 normalized fluorescence |
| CCGGCTGCCACGTGATATTAATAGCTAAGATTACTATATCGACG | 0.881 log2 normalized fluorescence |
| CCGGCGGAGACGATGTTTTAATAGCTAAGATTACTATATCGACG | 0.0761 log2 normalized fluorescence |
